Measurements taken from the supplement of paper PMC7156485.
± gives the standard deviation of the averaged measurements.
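Also: TDF denotes transformed human dermal fibroblasts of mesenchymal origin.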

These compounds were tested on HCC1569 (assay: cell number relative to DMSO (% of DMSO); higher = more cells (less growth inhibition / toxicity)). Details: concentration: 10 µM; 24 h.
How it was run: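 H1.0 nuclear intensity or cell number is expressed as percent of the plate control, with the median of replicates taken. HCC1569 and TDF cells were treated with compounds at 10 µM for 24 h at 37 °C, in triplicate, then fixed and immunostained for H1.0 with DAPI as a nuclear stain. HCC1569 values were smoothed to correct for positional effects.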
With `N#CC(=C1Nc2ccccc2S1)c1ccnc(NCCc2cccnc2)n1` [JNK Inhibitor V] the cell number was 73.6. Work on `Cc1ccccc1C(C(=O)NC1CCCCC1)N(C(=O)Cn1ccnc1C)c1cccc(F)c1` (stereo not given) yielded a cell number of 94.3. With `Cc1ccccc1N1C(=O)c2cc(S(N)(=O)=O)c(Cl)cc2NC1C` (stereo not given) [Metolazone] the cell number was 104. In the case of `CCOC(=O)[C@H](CCc1ccccc1)N[C@@H](C)C(=O)N1C(=O)N(C)C[C@H]1C(=O)O.Cl`, the cell number is reported as 107. `CC(C)=CCCC(C)=CCCC(C)=CCCC(C)=CCCC(C)=CCCC(C)=CCCC(C)=CCCC(C)=CCCC(C)=CCO` [Solanesol] was tested, and the cell number was 104. For `CNCCCC1c2ccccc2C=Cc2ccccc21.Cl` [Protriptyline hydrochloride], the cell number was 92.7. Work on `CCN(CC)CC(=O)Nc1c(C)cccc1C.Cl` [Lidocaine hydrochloride] yielded a cell number of 97.3. `Cc1ccc(NC2=CC(=O)c3sc(C)nc3C2=O)cc1` gave a cell number of 27.9. `O=C(Nc1cccc2c(=O)cc(-c3nn[nH]n3)oc12)c1ccc(OCCCCc2ccccc2)cc1` [Pranlukast] gave a cell number of 101. Compound `O=c1sn(-c2cccc3ccccc23)c(=O)n1Cc1ccccc1` [4-benzyl-2-(1-naphthyl)-1,2,4-thiadiazolidine-3,5-dione] has a cell number of 94.9. For `NC1CONC1=O` [L-Cycloserine], the cell number was 102 ± 2.4. Work on `CCCCCC(O)C=CC=CC=CC(O)CC=CCCCC(=O)O` [8(S),15(S)-DIHETE all trans] yielded a cell number of 103. `CC(C)C(CO)Nc1nc(Nc2cc(N)cc(Cl)c2)c2ncn(C(C)C)c2n1` (stereo not given) gave a cell number of 60.6. `CC(N)(Cc1ccc(O)cc1)C(=O)O` (racemic) [DL-alpha-Methyl-p-tyrosine] gave a cell number of 103. Compound `COc1cc(C(O)C(=O)O)ccc1O` (racemic) has a cell number of 105. Compound `COc1ccc(/C=C2\COc3ccc(C)cc3C2=O)cc1O` has a cell number of 58.1. `O=C(C=CC=Cc1ccc2c(c1)OCO2)N1CCCCC1` [Piperine] gave a cell number of 100. Compound `CC1OC(OC2C(Oc3cc(O)c4c(=O)cc(-c5ccc(O)cc5)oc4c3)OC(CO)C(O)C2O)C(O)C(O)C1O` (stereo not given) [Rhoifolin] has a cell number of 102. In the case of `COc1cc2c[n+](C)c3c4cc5c(cc4ccc3c2cc1OC)OCO5.[Cl-]`, the cell number is reported as 85.3. `CC1COc2c(N3CCN(C)CC3)c(F)cc3c(=O)c(C(=O)O)cn1c23` (stereo not given) [Levofloxacin] was tested, and the cell number was 103. `O=C(Nc1cccc(Nc2nccc(Nc3cccc(C(F)(F)F)c3)n2)c1)C1CC1` [Aurora Kinase Inhibitor III] was tested, and the cell number was 63 ± 1.4. For `Nc1nc(Nc2ccc(S(N)(=O)=O)cc2)nn1C(=S)Nc1c(F)cccc1F` [Cdk1/2 Inhibitor III], the cell number was 51.9. With `Cc1ccc(C(=O)c2cc(O)c(O)c([N+](=O)[O-])c2)cc1` [Tolcapone] the cell number was 101. For `CCCCCC=CCC=CCC=CCC1OC1CCCC(=O)O` (stereo not given) [5,6-Epoxyeicosatrienoic acid], the cell number was 101. `CN(C)CCOC(C)(c1ccccc1)c1ccccn1.O=C(O)CCC(=O)O` (stereo not given) [Doxylamine succinate] was tested, and the cell number was 99.5. For `CC1(COc2ccc(CC3SC(=O)NC3=O)cc2)CCCCC1` (stereo not given) [Ciglitizone], the cell number was 102. In the case of `CN(Cc1ccc(C(C)(C)C)cc1)Cc1cccc2ccccc12` [Butenafine], the cell number is reported as 101. `Cc1c(O)cc2c(c1C)OC(C)(CCCC(C)CCCC(C)CCCC(C)C)CC2` [D-γ-Tocopherol] was tested, and the cell number was 100. For `COC(=O)C1C(O)CCC2CN3CCc4c([nH]c5ccccc45)C3CC21.Cl` (stereo not given) [Yohimbine hydrochloride], the cell number was 99.8. `O=S1(=O)CCN(CN2CCS(=O)(=O)NC2)CN1` was tested, and the cell number was 98.4. Compound `C=C1NC(=O)C2=C(CCSC2)N1` has a cell number of 102. Compound `Cc1[nH]ccc2c1[nH]c1cc(=O)ccc12.Cl.O.O` has a cell number of 94. Work on `COc1cc(C2c3cc4c(cc3C(OC3OC5COC(C)OC5C(O)C3O)C3COC(=O)C23)OCO4)cc(OC)c1O` (stereo not given) [Etoposide] yielded a cell number of 74.1 ± 1.6. For `Nc1nc(N)c2nc(CNc3ccc(C(=O)NC(CCC(=O)O)C(=O)O)cc3)cnc2n1` (stereo not given) [Aminopterin], the cell number was 80.8. For `CCOC([O-])=Nc1c[n+](N2CCOCC2)no1` [Molsidomine], the cell number was 106 ± 1.7. `CCCCCC#CCC#CCC#CCC#CCCCC(=O)O` [5,8,11,14-Eicosatetraynoic acid] was tested, and the cell number was 105. `CCCCCCCCCC(=O)O` [Decanoic acid] gave a cell number of 105. With `CS(=O)(=O)O.CSc1ccc2c(c1)C(N1CCN(C)CC1)Cc1ccccc1S2` (stereo not given) [Methiothepin mesylate] the cell number was 91.1. In the case of `COc1c(N2CC3CCCNC3C2)c(F)cc2c(=O)c(C(=O)O)cn(C3CC3)c12.Cl` (stereo not given) [Moxifloxacin.HCl], the cell number is reported as 101. `O=C1c2ccccc2-c2n[nH]c3cccc1c23` [JNK Inhibitor II] showed a cell number of 91.4.
